LANA-H2A inh: blockers of LANA interaction with H2A/H2B – biochemical, FP readout, HTS, primary screen. Protein LANA1 (Human herpesvirus 8 type P (isolate GK18)), Q9QR71. cell-free LANA-H2A/H2B peptide, fluorescence polarization. inhibition, % (concentration not given with the values). hit rate 0.6% among 320,000. AID 2629, 2010; in the data active means inhibition mostly above about 10%, no sharp cut-off; inactive means mostly below about 6.7%
Keap1-Nrf2 PPI: Keap1-Nrf2 protein-protein interaction inhibitors, primary screen, biochemical, fluorescence polarization, single point; hit rate 0.15% among 340,000; AID 504523, 2011; inhibition, % at 9.4 µM; Keap1 Kelch-Nrf2 peptide fluorescence polarization, 1536-well; in the data active means inhibition above about 12%;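 further: human Keap1 Kelch domain with fluorescein labeled Nrf2 9mer peptide probe; 0% = neutral control wells and 100% = peptide positive control; higher means more block of Keap1 binding to Nrf2 peptide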
Target sequence (Q14145 whole entry, looked up, the tested form may be a part): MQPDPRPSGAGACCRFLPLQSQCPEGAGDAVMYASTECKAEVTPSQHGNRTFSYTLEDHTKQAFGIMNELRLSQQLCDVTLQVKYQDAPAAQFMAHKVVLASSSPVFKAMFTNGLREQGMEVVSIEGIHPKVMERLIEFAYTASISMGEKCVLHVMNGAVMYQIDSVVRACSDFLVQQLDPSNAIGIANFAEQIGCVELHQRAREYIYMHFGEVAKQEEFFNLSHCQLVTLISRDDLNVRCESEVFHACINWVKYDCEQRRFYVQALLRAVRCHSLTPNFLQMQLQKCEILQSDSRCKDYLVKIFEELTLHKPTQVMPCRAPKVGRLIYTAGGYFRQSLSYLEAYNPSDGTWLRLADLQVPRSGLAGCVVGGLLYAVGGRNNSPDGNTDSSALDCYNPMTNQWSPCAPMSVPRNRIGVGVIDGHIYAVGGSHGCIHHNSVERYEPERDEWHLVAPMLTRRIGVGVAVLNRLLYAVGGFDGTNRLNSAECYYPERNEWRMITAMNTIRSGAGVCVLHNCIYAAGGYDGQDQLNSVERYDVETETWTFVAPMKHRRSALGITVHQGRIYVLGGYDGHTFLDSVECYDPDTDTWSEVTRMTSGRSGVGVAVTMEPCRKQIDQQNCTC
eLon inh: inhibitors of E. coli Lon protease, primary screen, biochemical, fluorescence polarization. hit rate 0.42% among 360,000. inhibition, % at 7.94 µM. purified E. coli Lon protease. AID 602123, 2011; in the data active means inhibition above about 13%, passing the limit was not always enough;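 further: 0% = enzyme with probe and DMSO and 100% = no enzyme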
EBV gp42 inh: Epstein-Barr virus gp42 inhibitors, primary screen, biochemical, uHTS, fluorescence polarization; Fluorescence polarization binding assay, mP read-out; inhibition, % (tested at 21.74 µM); hit rate 0.42% among 220,000; AID 1085, 2008; in the data active means inhibition above about 50%
GLD-1 RNA inh: GLD-1/TGE RNA complex disruptors, primary screen, biochemical, fluorescence polarization. purified GLD-1 + fluorescein TGE RNA. hit rate 0.44% among 320,000. Female germline-specific tumor suppressor gld-1 (Caenorhabditis elegans), Q17339. inhibition, % at 5.96 µM;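 active means percent inhibition above a per-plate cutoff, the plate mean of test compounds plus 3 SD, cut at about 30% in these data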;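 further: 0% = DMSO wells with GLD-1 and probe and 100% = wells lacking GLD-1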
LANA DNA inh: inhibitors of KSHV C-LANA binding to DNA, primary screen, biochemical, fluorescence polarization, FAM-LBS DNA, MBP-C-LANA, single point; inhibition, % at 9 µM; AID 504423, 2011; hit rate 0.078% among 340,000;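 active means highest replicate inhibition at or above 60% at 9 µM, even if other replicates fall short; inactive means all replicates below 60% inhibition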;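 further: 0% = neutral control wells and 100% = 4 µM acridine orange control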
An asterisk follows results filed as active. Only some compounds are listed: those with a hit (about 1.5% of all), similar ones and a draw of the others.

Cc1c(N2C(=O)/C(=C3\C(=O)N(CC(=O)O)c4ccccc43)SC2=S)c(=O)n(-c2ccccc2)n1C was read as LANA-H2A inh 22*, Keap1-Nrf2 PPI -10, eLon inh -7, EBV gp42 inh -2, GLD-1 RNA inh 8 and LANA DNA inh 0.
COc1ccccc1CNC(=O)CCN1C(=O)c2ccccc2C1=O was read as LANA-H2A inh -1, Keap1-Nrf2 PPI 1, eLon inh -8, GLD-1 RNA inh 4 and LANA DNA inh 1.
`CN(C)c1ncnc2c1NC1=C(S2)C(=NCCCC(=O)O)CC(C)(C)C1` gave LANA-H2A inh 2, Keap1-Nrf2 PPI -6, eLon inh 6, EBV gp42 inh 50, GLD-1 RNA inh 3 and LANA DNA inh 15.
`C[C@H]1COC(=O)[C@H](CC(=O)OC(C)(C)C)C/C=C\C[C@@H](CC(=O)NCCO)C(=O)N1` gave LANA-H2A inh -1, Keap1-Nrf2 PPI -4, eLon inh 10, GLD-1 RNA inh 0 and LANA DNA inh -1.
For Cc1c(Cl)cccc1N(CC(=O)O)S(C)(=O)=O the results were LANA-H2A inh 11*, Keap1-Nrf2 PPI 1, eLon inh 1, EBV gp42 inh -12, GLD-1 RNA inh -1 and LANA DNA inh 0.
Screening CSc1ccccc1NC(=O)C1(C)CCN1C(=O)Cc1ccccc1Cl (stereo unspecified) returned eLon inh -4.
`CCOc1cccc(C(=O)NC(=S)Nc2cccnc2)c1` gave LANA-H2A inh 3, Keap1-Nrf2 PPI -3, eLon inh 2, EBV gp42 inh -5, GLD-1 RNA inh 0 and LANA DNA inh 1.
CCCCn1c(N)c(N(CCOC)C(=O)c2ccc(S(=O)(=O)N3CCCCCC3)cc2)c(=O)[nH]c1=O was read as LANA-H2A inh -1, Keap1-Nrf2 PPI -2, eLon inh 8, GLD-1 RNA inh 7 and LANA DNA inh -2.
Screening OC(Cn1cncn1)(c1ccc(F)cc1)c1ccc(Cl)cc1 (stereo unspecified) returned LANA-H2A inh 0, Keap1-Nrf2 PPI 0, eLon inh 11, GLD-1 RNA inh 1 and LANA DNA inh 1.
Screening CCCc1ccc(C(=O)CCC(=O)O)cc1 returned LANA-H2A inh active, Keap1-Nrf2 PPI -1, eLon inh -2, EBV gp42 inh -13, GLD-1 RNA inh 1 and LANA DNA inh -1.
Screening Cn1c(NC(=O)c2ccccc2C(F)(F)F)cc(=O)n(C)c1=O returned LANA-H2A inh 1, Keap1-Nrf2 PPI -8, eLon inh 3, EBV gp42 inh 4, GLD-1 RNA inh 162* and LANA DNA inh 1.
Screening CC1=CC(=Nc2c(C)n(C)n(-c3ccccc3)c2=O)C=CC1=O returned LANA-H2A inh 3, EBV gp42 inh -13 and GLD-1 RNA inh 76*.
CC(C)NCC1CCc2cc(CO)c([N+](=O)[O-])cc2N1 (stereo unspecified) was read as LANA-H2A inh 4, Keap1-Nrf2 PPI 1, eLon inh 4, EBV gp42 inh -6, GLD-1 RNA inh 9 and LANA DNA inh -7.
Screening O=C(Nc1ccc([N+](=O)[O-])cc1)C1C(c2ccccc2)=C1c1ccccc1 returned LANA-H2A inh 18*, Keap1-Nrf2 PPI -4, eLon inh -2, EBV gp42 inh -22, GLD-1 RNA inh 5 and LANA DNA inh -2.
`N#CC1=C(N)OC2=C(CC/C2=C\c2ccccc2)C1c1ccccc1` (stereo unspecified) gave LANA-H2A inh 22, Keap1-Nrf2 PPI -9, eLon inh -222, EBV gp42 inh 95*, GLD-1 RNA inh 41* and LANA DNA inh 1.
COCCn1c(/C=C/c2ccccc2)nc2ccccc21 was read as LANA-H2A inh -127*, Keap1-Nrf2 PPI 0, eLon inh -5, EBV gp42 inh 3, GLD-1 RNA inh -1 and LANA DNA inh 0.
CN(C)C(=O)N1CCN(c2nc(-c3ccccc3)cs2)CC1 was read as LANA-H2A inh 2, Keap1-Nrf2 PPI -4, eLon inh 6, GLD-1 RNA inh 1 and LANA DNA inh 0.
Screening CSc1nc(NCCN(C)C)c2sc3nc(-c4ccco4)c4c(c3c2n1)CCC4 returned Keap1-Nrf2 PPI -2, eLon inh 7 and LANA DNA inh -2.
Screening COC(=O)[C@]1(C)N[C@H](CN(C)S(=O)(=O)c2ccc(F)cc2)[C@@H]2C(=O)N(C)C(=O)[C@@H]21 returned LANA-H2A inh 0, Keap1-Nrf2 PPI -2, GLD-1 RNA inh 5 and LANA DNA inh -2.
Screening CCOC(=O)C1(C)CCCN(C(=O)c2cccc(C#N)c2)C1 (stereo unspecified) returned eLon inh -2.
`COc1c2ccccc2nn1C(C)C` gave eLon inh -3.
`Cc1ccc(S(=O)(=O)NC(C)C(=O)OCC(=O)Nc2sccc2C(N)=O)cc1` (stereo unspecified) gave eLon inh -6.
Screening Cc1cc(/C=C(\C#N)c2nc3ccccc3[nH]2)c(C)n1C returned LANA-H2A inh -3, Keap1-Nrf2 PPI -3, eLon inh 9, EBV gp42 inh 105*, GLD-1 RNA inh 133* and LANA DNA inh 3.
C=Cc1cc2c(cc1O)CCC1C2CCC2(C)C(O)CCC12 (stereo unspecified) was read as Keap1-Nrf2 PPI 0, eLon inh 9 and LANA DNA inh 2.
`Cn1cc(CN2CCN(c3ccccc3)CC2)c2ccccc21` gave LANA-H2A inh 13*, Keap1-Nrf2 PPI -1, eLon inh -1, EBV gp42 inh -11, GLD-1 RNA inh 10 and LANA DNA inh 0.
COc1ccc(CC(=O)Nc2ccc(OC)c(NC(=O)c3ccco3)c2)cc1 was read as LANA-H2A inh 31*, Keap1-Nrf2 PPI -4, eLon inh 4, EBV gp42 inh -16, GLD-1 RNA inh -2 and LANA DNA inh 0.
`CSc1nnc(N2C(=O)C(O)=C(C(=O)c3ccco3)C2c2ccccc2)s1` (stereo unspecified) gave LANA-H2A inh -2, Keap1-Nrf2 PPI 0, eLon inh -2, GLD-1 RNA inh 54* and LANA DNA inh 7.
Cc1cc(C)n2nc(C(=O)Nc3ccc(S(=O)(=O)N(C)C)cc3)nc2n1 was read as LANA-H2A inh -1, Keap1-Nrf2 PPI 3, eLon inh 3, EBV gp42 inh -2, GLD-1 RNA inh 6 and LANA DNA inh 0.

Compound activity as filed in PubChem.
